Inconclusive results are not listed. Calls of active or inactive are those of the source.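 Rule for the calls: active = compounds whose fitted half-maximal viability loss lies within twice the top dose at every treatment time; inconclusive = the three treatment times give differing calls; inactive = inactive at every treatment time.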
Assay: cytotoxicity in primary umbilical vein endothelium – cell-based, Alamar Blue fluorescence, 8-48 h, dry powder, cytotoxicity control for HRAS target identification, late-stage follow-up (AID 720612)

Row | Structure (SMILES) | outcome
1 | CCC(=O)N(c1ccc(OC)c(Cl)c1)C(C(=O)NCCc1ccccc1)c1cccs1 (configuration not stated) | inactive
2 | Cc1onc(C(=O)N2CCN(C(c3ccncc3)c3ccncc3)CC2)c1[N+](=O)[O-] | inactive

From PubChem BioAssay AID720612 (Broad Institute, 2013)
